Drawing on PubChem BioAssay AID489036 (National Center for Advancing Translational Sciences (NCATS), 2010), this text covers outcome for 2 molecules.

Results filed as inconclusive are left out. Active and inactive are the calls of the source. Calls come from the whole dose curve; as a rule, active = well fitted inhibition curve with a large enough effect; inconclusive = small, poorly fitted or top-dose-only effect, or effect the other way; inactive = flat fitted curve, though single readings scatter.

This experiment in a line: VP16 selectivity assay for inhibitors of ROR gamma transcriptional activity. From the text: NIH Molecular Libraries Probe Production Network [MLPCN] NIH Chemical Genomics Center [NCGC] MLPCN Grant: R03 DA026211-01 Assay Provider: Dan Littman, New York University Assay Overview: The retinoic acid-related orphan receptor (ROR) gamma is a transcription factor that has a central role in the differentiation of Th17 cells, a subset of T helper cells that secrete the inflammatory cytokines IL-17, IL-17F, and IL-22. Th17 cells have been implicated in graft versus host disease, autoimmune disease and asthma. ROR gamma is induced in naive T helper cells in the presence of TGF-beta combined with IL-6, IL-21, or IL-23, and thereafter directs the expression of the Th17 lineage cytokines. […] Small molecule inhibitors that inhibit components common to the RORgt and VP16 assays, such as the Gal4 DNA binding domain or the UAS luciferase reporter, will be active in both assays and thus scored as nonspecific.
Assay Protocol Summary: For screening, 600 cells in 4 uL/well were dispensed into white solid 1536-well plates (Grenier) using a solenoid-based dispenser. […] After addition of 1.5 uL Photinus luciferase detection reagent, the plates were incubated 10 min at ambient temperature and then read by an ViewLux (Perkin Elmer) to detect luminescence.

For the molecule `CC1OC(O[C@@H]2C(O)CC(O[C@@H]3C(O)C[C@@H](OC4CC[C@@]5(C)C6CC[C@]7(C)C(C8=CC(=O)OC8)C(O)C[C@@]7(O)[C@H]6CC[C@@H]5C4)OC3C)OC2C)CC(O)C1O` (some centres not stated), the call was inactive. As for `CO[C@H]1[C@@H](O)CC(OC2[C@@H](O)CC(OC3[C@@H](O)C[C@H](OC4CC[C@@]5(C)C(CCC6C5CC(O)[C@]5(C)[C@H](C7=CC(=O)OC7)CCC65O)C4)O[C@@H]3C)O[C@@H]2C)O[C@@H]1C` (some centres not stated), the entry is “inactive”.
